{"source": "the antibiotic and cytotoxicity screens of Wong et al. (2023)", "note": "The whole screen tested about 39,000 compounds, of which about 3,300 (8.5%) were called active. This excerpt belongs to a sample that is enriched for actives.", "data": [{"tested_on": "HepG2", "test": "cytotoxicity call (relative viability < 0.9)", "details": "10 µM", "values": [{"smiles": "CC(=O)NCCCC[C@@H]1NC(=O)[C@@H]2C[C@H](C(=O)NCCCCCN)[C@H](c3ccc(O)cc3)N2C1=O", "cytotoxicity call": "inactive"}, {"smiles": "C/C=C/C(=O)c1cc(Cl)ccc1O", "cytotoxicity call": "inactive"}, {"smiles": "CC(=O)N[C@@H](Cc1ccccc1)C(=O)O", "cytotoxicity call": "inactive"}, {"smiles": "C[C@@H]1CN([C@H](C)CO)S(=O)(=O)c2ccc(Br)cc2O[C@@H]1CN(C)CC1CCOCC1", "cytotoxicity call": "inactive"}, {"smiles": "C[C@@H]1CN([C@H](C)CO)C(=O)c2cc(NS(=O)(=O)c3ccc(F)cc3)ccc2O[C@@H](C)CCCCO[C@H]1CN(C)S(=O)(=O)c1ccc(Cl)cc1", "cytotoxicity call": "inactive"}, {"smiles": "CCOC(=O)c1c(CN2CCN(c3ccccc3)CC2)n(-c2ccccc2)c2cc(Br)c(OC)cc12", "cytotoxicity call": "inactive"}, {"smiles": "O=c1ccn([C@H]2O[C@H](CO)[C@@H](O)[C@@H]2O)c(=S)[nH]1", "cytotoxicity call": "active"}, {"smiles": "Cc1noc(C)c1S(=O)(=O)Nc1ccc2c(c1)CC(=O)N([C@@H](C)CO)C[C@@H](C)[C@H](CN(C)Cc1ccccc1)O2", "cytotoxicity call": "inactive"}, {"smiles": "CN(C)Cc1cn(CC[C@H]2CC[C@H](NS(=O)(=O)c3ccccc3)[C@H](CO)O2)nn1", "cytotoxicity call": "inactive"}, {"smiles": "C[C@@H]1CCCCO[C@@H](CN(C)C(=O)NC2CCCCC2)[C@H](C)CN([C@@H](C)CO)C(=O)c2cc(NS(=O)(=O)c3ccccc3)ccc2O1", "cytotoxicity call": "active"}, {"smiles": "C[C@@H]1CN([C@H](C)CO)C(=O)c2cc(NC(=O)Cc3ccccc3)ccc2O[C@@H]1CN(C)Cc1ccc(-c2ccccc2)cc1", "cytotoxicity call": "inactive"}, {"smiles": "COCC(=O)Nc1ccc2c(c1)OC[C@@H](C)N(C(=O)CN1CCOCC1)C[C@@H](C)[C@H](OC)CN(C)C2=O", "cytotoxicity call": "inactive"}, {"smiles": "C[C@H]1CN([C@@H](C)CO)C(=O)Cc2cc(NS(=O)(=O)c3ccccc3)ccc2O[C@@H]1CN(C)Cc1ccc(Cl)c(Cl)c1", "cytotoxicity call": "active"}, {"smiles": "Cc1ccc(S(=O)(=O)N(C)C[C@@H]2OCCCC[C@H](C)Oc3ccc(NC(=O)Nc4cccc5ccccc45)cc3C(=O)N([C@H](C)CO)C[C@@H]2C)cc1", "cytotoxicity call": "inactive"}, {"smiles": "O=C(C[C@H]1CC[C@H]2[C@@H](COC[C@H](O)CN2C(=O)C2CC2)O1)NCc1ccncc1", "cytotoxicity call": "inactive"}, {"smiles": "COc1cc(C(=O)N2CCC(N3CCN(C)CC3)CC2)ccc1Nc1ncc2c(n1)N(C)c1ccccc1C(=O)N2C", "cytotoxicity call": "active"}, {"smiles": "Cc1noc(C)c1S(=O)(=O)Nc1ccc2c(c1)C(=O)N([C@H](C)CO)C[C@H](C)[C@@H](CN(C)Cc1ccc(C(F)(F)F)cc1)OCCCC[C@H](C)O2", "cytotoxicity call": "inactive"}, {"smiles": "C[C@H]1CN([C@@H](C)CO)C(=O)c2cc(C#Cc3ccc(F)cc3)cnc2O[C@H]1CN(C)Cc1ccccn1", "cytotoxicity call": "inactive"}, {"smiles": "Cc1noc(C)c1NC(=O)N(C)C[C@H]1Oc2ccc(NC(=O)Nc3ccc(C(F)(F)F)cc3)cc2C(=O)N([C@@H](C)CO)C[C@H]1C", "cytotoxicity call": "inactive"}, {"smiles": "C[C@@H]1CN([C@@H](C)CO)C(=O)c2cc(NC(=O)NC3CCCCC3)ccc2O[C@@H](C)CCCCO[C@H]1CN(C)Cc1ccc(C(=O)O)cc1", "cytotoxicity call": "inactive"}, {"smiles": "COc1ccc(NC(=O)Nc2ccc3c(c2)CC(=O)N([C@@H](C)CO)C[C@@H](C)[C@H](CN(C)CC2CCCCC2)O3)cc1", "cytotoxicity call": "active"}, {"smiles": "CN1CCN(C(=O)C[C@@H]2C[C@H]3c4cc(NC(=O)c5ccc6c(c5)OCO6)ccc4O[C@H]3[C@H](CO)O2)CC1", "cytotoxicity call": "inactive"}, {"smiles": "C[C@H]1CCCCO[C@H](CN(C)C(=O)CCC(F)(F)F)[C@@H](C)CN([C@@H](C)CO)C(=O)c2cc(NC(=O)Cc3ccccc3)ccc2O1", "cytotoxicity call": "active"}, {"smiles": "CC(C)(C)OC(=O)C[C@H]1CC=CC[C@@H](CC(=O)NCCO)C(=O)N[C@@H](Cc2ccccc2)COC1=O", "cytotoxicity call": "inactive"}, {"smiles": "C[C@@H]1CN([C@H](C)CO)C(=O)c2cc(NS(C)(=O)=O)ccc2O[C@@H](C)CCCCO[C@H]1CN(C)C(=O)Nc1ccc(C(F)(F)F)cc1", "cytotoxicity call": "inactive"}, {"smiles": "C[C@@H]1CN([C@@H](C)CO)C(=O)c2cc(NS(=O)(=O)c3ccc(Cl)cc3)ccc2O[C@@H](C)CCCCO[C@@H]1CN(C)C(=O)Nc1ccc(F)cc1", "cytotoxicity call": "inactive"}, {"smiles": "O=C(N[C@H](NC(=S)Nc1ccc(F)c([N+](=O)[O-])c1)C(Cl)(Cl)Cl)C(c1ccccc1)c1ccccc1", "cytotoxicity call": "active"}, {"smiles": "C[C@H]1CN([C@@H](C)CO)C(=O)Cc2cc(NC(=O)Cn3cnnn3)ccc2O[C@H]1CN(C)Cc1ccc(C(=O)Nc2ccccc2N)cc1", "cytotoxicity call": "inactive"}, {"smiles": "C[C@@H]1CN([C@H](C)CO)C(=O)c2cc(NC(=O)Nc3ccc(C(F)(F)F)cc3)ccc2O[C@@H]1CN(C)Cc1ccc(C(=O)Nc2ccccc2N)cc1", "cytotoxicity call": "active"}, {"smiles": "CN[C@H]1CC[C@@H](c2ccc(Cl)c(Cl)c2)c2ccccc21", "cytotoxicity call": "active"}, {"smiles": "C[C@@H]1CCCCO[C@@H](CN(C)C(=O)Cc2ccccc2)[C@@H](C)CN([C@H](C)CO)C(=O)c2cc(NC(=O)C3CCCCC3)ccc2O1", "cytotoxicity call": "inactive"}, {"smiles": "C[C@@H]1CN([C@H](C)CO)C(=O)c2cc(NC(=O)Cc3ccccc3)ccc2O[C@@H](C)CCCCO[C@H]1CN(C)C(=O)Nc1ccc(F)cc1", "cytotoxicity call": "inactive"}, {"smiles": "C[C@H](CO)N1C[C@H](C)[C@H](CN(C)Cc2ccc(Oc3ccccc3)cc2)Oc2ccc(NS(=O)(=O)c3ccc(F)cc3)cc2CC1=O", "cytotoxicity call": "active"}, {"smiles": "O=c1[nH][nH]c(=O)c(Cl)c1Cl", "cytotoxicity call": "inactive"}, {"smiles": "C[C@@H]1CCCCO[C@@H](CN(C)Cc2ccc3c(c2)OCO3)[C@H](C)CN([C@@H](C)CO)C(=O)c2cc(NC(=O)C3CCCCC3)ccc2O1", "cytotoxicity call": "inactive"}, {"smiles": "Cn1cc(N2C[C@]3(COCCN(C(=O)C4(C#N)CC4)C3)OCC2=O)cn1", "cytotoxicity call": "inactive"}, {"smiles": "CC(C)(C)Nc1nc(=O)[nH]c(=O)[nH]1", "cytotoxicity call": "inactive"}, {"smiles": "C[C@@H]1CN([C@@H](C)CO)C(=O)Cc2cc(NC(=O)Nc3ccc4c(c3)OCO4)ccc2O[C@H]1CN(C)Cc1ccc(C(F)(F)F)cc1", "cytotoxicity call": "inactive"}, {"smiles": "COc1ccc(S(=O)(=O)N2C[C@H](O)COC[C@@H]3O[C@@H](CC(=O)N[C@@H]4CCN(Cc5ccccc5)C4)CC[C@H]32)cc1", "cytotoxicity call": "inactive"}]}]}
